Among the test systems are TLK1; TLK2; TNIK; TNK1; TNK2; TNNI3K; TRKB; TRPM6; TSSK1B; TSSK3; TTK; TXK; TYRO3; ULK1; ULK2; ULK3.
Details in all cases: concentration: 1 μM, replicates: in singlicate; n = 1
For a further experiment, the system named is T1, TRKA.
T1 construct: gene NTRK1

In the next experiment the test system is T2, TRKC.
T2 construct: gene NTRK3

For experiment [1], the system named is TYK2(JH1domain-catalytic).
Experiment [2] concerns TYK2(JH2domain-pseudokinase).
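Note: KINOMEscan kinase panel screen.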

In the case of `FC(F)(F)c1ccccc1-c1cc(-c2c[nH]nc2-c2ccccn2)ccn1` [GW679396], the “%Inh” value with TLK1 was found to be 0%; in the experiment with TLK2, 0%; in the experiment with TNIK, 18%; in the experiment with TNK1, 1%; in the experiment with TNK2, 0%; with TNNI3K, 0%. The “%Inh” value in the experiment on TRKA was 39%; in the experiment on TRKB, 0%; with TRKC, 0%; in the experiment on TRPM6, 3%; in the experiment on TSSK1B, 1%; with TSSK3, 4%. In addition, the “%Inh” value in the experiment on TTK is 0%; with TXK, 0%; in [1] it was 0%; in experiment [2] it was 0%; with TYRO3, 13%; in the experiment on ULK1 it was 0%. The “%Inh” value in the experiment with ULK2 and in the experiment on ULK3 was 0% throughout.

For `COc1ccc(Nc2nccc(-c3ccc(NC(=O)c4cc5cc(F)ccc5[nH]4)cc3)n2)cc1` [GSK1229496], the “%Inh” value was determined as 23% in the experiment with TLK1; 0% in the experiment with TLK2; 0% in the experiment on TNIK; 47% with TNK1; 0% in the experiment with TNK2; 0% with TNNI3K. Also, the “%Inh” value is listed as 9% in the experiment with TRKA; 13% with TRKB; 0% in the experiment with TRKC; 0% in the experiment with TRPM6; 0% in the experiment on TSSK1B; 22% with TSSK3. The “%Inh” value amounted to 0% in the experiment on TTK; 0% in the experiment on TXK; 23% in experiment [1]; 0% in experiment [2]; 0% in the experiment with TYRO3; 0% with ULK1. Moreover, the entries for the “%Inh” value in the experiment on ULK2 and in the experiment with ULK3 were 0% and 8%, respectively.

Turning to `Cn1cncc1-c1cc2c(Nc3ccc(OCc4ccccc4)cc3)ncnc2cn1` [GW281179], the “%Inh” value worked out at 18% with TLK1; 0% with TLK2; 0% in the experiment with TNIK; 1% in the experiment on TNK1; 20% in the experiment with TNK2; 11% in the experiment with TNNI3K. Besides, the “%Inh” value is given as 0% with TRKA; 37% in the experiment on TRKB; 0% in the experiment with TRKC; 12% in the experiment with TRPM6; 18% in the experiment with TSSK1B; 10% with TSSK3. The “%Inh” value in the experiment on TTK came out at 7%; in the experiment with TXK it was 21%; in experiment [1], 96.8%; in experiment [2], 27%; in the experiment with TYRO3, 0%; with ULK1, 0%. The “%Inh” value with ULK2 and in the experiment with ULK3 was 0% in each case.

Consider `CNCc1ccc2nc(NC(=O)c3ccc(C(C)(C)C)cc3)cn2c1`, for which the “%Inh” value was 0% with TLK1; 0% in the experiment on TLK2; 8% in the experiment with TNIK; 0% in the experiment with TNK1; 1% with TNK2; 6% in the experiment with TNNI3K. In addition, the “%Inh” value with TRKA amounted to 39%; with TRKB it was 58%; in the experiment on TRKC, 28%; in the experiment on TRPM6, 1%; in the experiment on TSSK1B it was 0%; in the experiment with TSSK3 it was 0%. The “%Inh” value in the experiment with TTK was found to be 0%; in the experiment with TXK, 8%; in experiment [1] it was 0%; in experiment [2], 24%; in the experiment on TYRO3, 0%; in the experiment on ULK1 it was 20%. In addition, the “%Inh” value in the experiment on ULK2 came to 15%; in the experiment with ULK3, 58%.

As for `CNc1cc(-c2ccc3c(N)n[nH]c3c2)nc(N)n1` [GSK2224810], the “%Inh” value in the experiment on TLK1 amounted to 25%; in the experiment with TLK2, 20%; in the experiment with TNIK it was 8%; with TNK1, 0%; in the experiment on TNK2, 0%; with TNNI3K, 2%. Also, the “%Inh” value in the experiment on TRKA is recorded as 11%; with TRKB, 0%; in the experiment with TRKC, 0%; in the experiment with TRPM6 it was 0%; in the experiment with TSSK1B, 0%; in the experiment on TSSK3, 31%. The “%Inh” value was 0% in the experiment on TTK; 0% in the experiment on TXK; 7% in experiment [1]; 43% in experiment [2]; 0% in the experiment on TYRO3; 36% in the experiment with ULK1. Further, the “%Inh” value was 17% in the experiment with ULK2 and 5% in the experiment on ULK3.

As for `CCn1c(-c2c(N)noc2C)nc2cnccc21` [SB-737856], the “%Inh” value was determined as 0% in the experiment with TLK1; 0% with TLK2; 0% in the experiment with TNIK; 0% in the experiment with TNK1; 22% with TNK2; 6% in the experiment on TNNI3K. The “%Inh” value in the experiment on TRKA is 0%; in the experiment on TRKB it was 0%; with TRKC, 0%; in the experiment with TRPM6, 0%; with TSSK1B, 19%; with TSSK3 it was 3%. Also, the “%Inh” value is listed as 0% in the experiment with TTK; 31% with TXK; 0% in [1]; 21% in experiment [2]; 12% in the experiment with TYRO3; 18% in the experiment on ULK1. Also, the “%Inh” value in the experiment with ULK2 came to 7%; with ULK3, 16%.

For `Cc1ccc(NC(=O)c2ccc(Cl)cc2)cc1-c1ccc(C(=O)Nc2ccncc2)cc1` [GSK1398467], the “%Inh” value amounted to 8% in the experiment on TLK1; 3% in the experiment with TLK2; 0% with TNIK; 9% in the experiment on TNK1; 25% with TNK2; 21% in the experiment with TNNI3K. Besides, the “%Inh” value in the experiment with TRKA worked out at 0%; in the experiment on TRKB, 0%; with TRKC it was 25%; with TRPM6 it was 19%; in the experiment with TSSK1B, 18%; in the experiment on TSSK3, 6%. Moreover, the “%Inh” value in the experiment on TTK was 0%; in the experiment on TXK, 8%; in experiment [1] it was 0%; in [2], 17%; with TYRO3, 0%; in the experiment with ULK1, 0%. The “%Inh” value with ULK2 and in the experiment on ULK3 was 0% throughout.

In the case of `CCc1ccc(-c2ccc3c(c2)-c2n[nH]cc2S(=O)(=O)N3C)cc1`, the “%Inh” value was 28% in the experiment on TLK1; 0% in the experiment on TLK2; 9% in the experiment on TNIK; 34% in the experiment on TNK1; 0% in the experiment with TNK2; 0% in the experiment on TNNI3K. The “%Inh” value in the experiment on TRKA, in the experiment on TRKB, with TRKC, with TRPM6, in the experiment with TSSK1B and with TSSK3 was 0% each time. For the same compound, the “%Inh” value with TTK stood at 0%; in the experiment on TXK, 14%; in experiment [1], 0%; in experiment [2], 5%; in the experiment with TYRO3, 0%; with ULK1 it was 0%. Further, the “%Inh” value with ULK2 and with ULK3 was 0% each time.

Take `COc1ccc(CSc2nnc(-c3ccc4ncsc4c3)o2)cc1C(F)(F)F`: the “%Inh” value in the experiment on TLK1 stood at 0%; in the experiment on TLK2, 7%; in the experiment on TNIK, 0%; with TNK1, 0%; in the experiment on TNK2, 0%; in the experiment with TNNI3K it was 0%. Besides, the “%Inh” value in the experiment on TRKA was 0%; in the experiment with TRKB, 0%; in the experiment with TRKC it was 13%; in the experiment with TRPM6, 0%; with TSSK1B it was 0%; in the experiment on TSSK3 it was 0%. For the same compound, the “%Inh” value with TTK came out at 13%; with TXK, 0%; in experiment [1], 0%; in [2] it was 0%; in the experiment with TYRO3 it was 0%; in the experiment with ULK1, 0%. In addition, the “%Inh” value in the experiment on ULK2 and in the experiment on ULK3 was 0% throughout.

As to `CC(=O)c1c(C)c2cnc(Nc3ccc(N4CCNCC4)cn3)nc2n(C2CCCC2)c1=O`, the “%Inh” value in the experiment on TLK1 worked out at 0%; in the experiment on TLK2, 0%; in the experiment on TNIK, 0%; in the experiment on TNK1 it was 0%; with TNK2, 7%; in the experiment with TNNI3K, 0%. The “%Inh” value in the experiment with TRKA, with TRKB, with TRKC, with TRPM6, in the experiment on TSSK1B and in the experiment with TSSK3 was 0% throughout. Moreover, the “%Inh” value is recorded as 92.1% in the experiment on TTK; 5% in the experiment with TXK; 0% in experiment [1]; 0% in [2]; 0% in the experiment on TYRO3; 0% with ULK1. Further, the “%Inh” value amounted to 45% with ULK2 and 0% in the experiment with ULK3.

In the case of `CCn1c(-c2ccccc2)nc2cnccc21` [SB-733416], the “%Inh” value with TLK1 is 0%; with TLK2, 0%; with TNIK, 0%; in the experiment with TNK1, 31%; with TNK2, 17%; in the experiment with TNNI3K it was 16%. Also, the “%Inh” value in the experiment on TRKA was 0%; with TRKB, 0%; in the experiment on TRKC, 25%; in the experiment with TRPM6, 0%; with TSSK1B, 32%; with TSSK3, 14%. Besides, the “%Inh” value with TTK is reported as 0%; in the experiment on TXK it was 9%; in experiment [1] it was 24%; in experiment [2], 45%; in the experiment with TYRO3, 0%; with ULK1, 20%. The “%Inh” value in the experiment on ULK2 is recorded as 0%; in the experiment with ULK3, 14%.

For the compound `CS(=O)(=O)CCNCc1nc(-c2ccc3ncnc(Nc4ccc5c(cnn5Cc5ccccc5)c4)c3c2)cs1.Cl.Cl` [GW569716], the “%Inh” value in the experiment on TLK1 turned out to be 0%; in the experiment with TLK2, 0%; in the experiment on TNIK, 0%; in the experiment with TNK1, 0%; in the experiment with TNK2, 18%; in the experiment with TNNI3K, 0%. The “%Inh” value came to 0% in the experiment with TRKA; 73% with TRKB; 40% with TRKC; 0% in the experiment with TRPM6; 0% in the experiment on TSSK1B; 1% in the experiment with TSSK3. For the same compound, the “%Inh” value in the experiment with TTK turned out to be 3%; in the experiment with TXK, 3%; in [1] it was 22%; in [2] it was 57%; in the experiment with TYRO3, 0%; with ULK1, 0%. Moreover, the “%Inh” value in the experiment on ULK2 and with ULK3 was 0% throughout.
